This is an account of results in PubChem BioAssay AID2549 (National Center for Advancing Translational Sciences (NCATS), 2010).

Several values for one entry are separate records, joined by “and”; a condition that tells them apart may be missing. Identical values can stand only once. The whole screen tested about 240,000 compounds, of which about 1,300 (0.54%) were called active. Not shown: some 1% with an inconclusive outcome. Calls follow the shape of the dose curve; as a rule, active = well fitted inhibition curve with a large enough effect; inconclusive = small, poorly fitted or top-dose-only effect; inactive = flat fitted curve, though single readings scatter. Many of the other results were omitted from the sample, so actives are more common in it than they were. More than one record can exist for a structure, and the calls need not agree.
Potency is read from the fitted curve at half-maximal effect.

ATP-dependent DNA helicase Q1 (Homo sapiens), sequence (P46063 whole entry, looked up): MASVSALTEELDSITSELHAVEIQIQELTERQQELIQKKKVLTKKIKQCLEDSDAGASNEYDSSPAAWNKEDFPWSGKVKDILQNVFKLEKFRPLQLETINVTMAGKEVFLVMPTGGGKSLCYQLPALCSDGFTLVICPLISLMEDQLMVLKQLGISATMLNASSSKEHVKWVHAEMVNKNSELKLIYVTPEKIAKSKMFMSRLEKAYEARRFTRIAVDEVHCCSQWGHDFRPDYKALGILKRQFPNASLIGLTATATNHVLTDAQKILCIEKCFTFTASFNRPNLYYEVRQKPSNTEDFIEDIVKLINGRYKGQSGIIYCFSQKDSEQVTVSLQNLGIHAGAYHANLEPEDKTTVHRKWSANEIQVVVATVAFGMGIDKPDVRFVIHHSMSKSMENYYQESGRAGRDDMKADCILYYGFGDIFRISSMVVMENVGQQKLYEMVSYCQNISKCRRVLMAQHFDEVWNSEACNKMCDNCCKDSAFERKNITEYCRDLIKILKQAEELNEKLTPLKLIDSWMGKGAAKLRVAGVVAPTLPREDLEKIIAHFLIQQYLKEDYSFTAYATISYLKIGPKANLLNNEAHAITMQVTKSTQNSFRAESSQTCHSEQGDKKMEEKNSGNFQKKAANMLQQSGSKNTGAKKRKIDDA

The test has as its target ATP-dependent DNA helicase Q1 (Homo sapiens) (UniProt P46063). Briefly: qHTS Assay for Inhibitors of RecQ-Like Dna Helicase 1 (RECQ1). Also: nearly all actives have a fitted effect of over 30% in size. Particulars: RECQ1 DNA unwinding, red fluorescence kinetic read; series mostly up to 57.3 µM; activity, negative = inhibition: at the top concentration. The text has this: Survival of cells and the faithful propagation of the genome depend on elaborate mechanisms of detecting and repairing DNA damage. Treatment of advanced cancer relies on radiation therapy or chemotherapy, which kill cancer cells by causing extensive DNA damage. It is often found, that cancer cells develop resistance to therapy through enhanced activity of DNA repair functions; this has led to an increased interest in developing drugs that interfere with DNA repair, which could sensitize cancer cells to conventional therapy.
This validation qHTS assay pertains to human RECQ1, which is important in resolving abnormal DNA structures formed during replication or homologous recombination. Shutting down the expression of RECQ1 leads to chromosomal instability and higher radiation sensitivity in cultured cells.
The validation assay was a fluorescence quenching based kinetic qHTS for RECQ1 Helicase DNA unwinding. The activity was measured as ATP-dependent separation of a 20-bp DNA duplex extended by 30-nt single-stranded tails (forked duplex). The forked DNA substrate was tagged with rhodamine fluorophore (carboxytetramethyl rhodamine, TAMRA) and BHQ-2 (Black Hole Quencher 2) dark quencher. Strand separation results in an increase in the fluorescence of TAMRA (excitation 525 nm, emission 598 nm). This substrate construct operates in a red-shifted region where very few compound library members have been noted to fluoresce (PubChem AIDs 593 and 594). An additional feature of the assay is the inclusion of 2.5 ug/ml poly (dIdC), to reduce interference by compounds such as DNA intercalators, a major source of false inhibitors.
Opher Gileadi, Structural Genomics Consortium, University of Oxford
Screening Center PI: Austin, C.P.
Screening Center: NIH Chemical Genomics Center [NCGC]
Three uL of reaction buffer (25 mM Tris-HCl (pH 8.0), 5 mM NaCl, 2 mM MgCl2, 1mM DTT, 0.01% Tween- 20, and 2.5 ug/ml poly(dI-dC), including enzyme (50 nM RECQ1T1), were dispensed into a 1536-well Greiner black assay plate via solenoid-valve based nanoliter dispensers. Compounds (23 nl each in columns 5-48) and control (23 nl each in column 2 as dose-response) were transferred via a Kalypsys pintool equipped with a 1536-pin array. The plates were incubated for 15 min at room temperature, and then 1 ul of substrates (200 nM DNA and 2 mM ATP, final concentrations) was added to start the reaction. The plate was transferred into a ViewLux high-throughput CCD imager where the reaction progress was measured in a discontinuous kinetic mode (two reads spaced 2 hours apart, with intermediate room temperature incubation of the covered assay plate) by using standard red-fluorescence optics (excitation filter 525 nm, emission filter 598 nm). Enzyme-free and vehicle (DMSO) controls were included for signal normalization.
In general terms: In qHTS, concentration-response curves come from the screen itself.
Turning to `COc1ccc(C(CCN2CCOCC2)c2c(OC)cc(OC)c3c2OC(=O)CC3c2ccc(OC)cc2)cc1` (centres undefined), the “activity, negative = inhibition” value was -5.93% (inactive).
As for `Oc1ccc(-c2c(-c3ccccc3)nn3c(C(F)(F)F)cc(C(F)(F)F)nc23)cc1`, the “activity, negative = inhibition” value is 8.87% (inactive).
Regarding `COc1ccc(Cl)cc1C(=O)NNC(=S)NC(=O)/C=C/c1ccco1`, the Potency is 31.6 µM (active).
Turning to `C=CCNC(=O)CSc1nc2scc(-c3ccco3)c2c(=O)n1CC=C`, the outcome was inactive.
In the case of `CN1[C@H]2CC(OC(=O)[C@@H](CO)c3ccccc3)C[C@H]1[C@H]1O[C@H]12` (some centres undefined), the “activity, negative = inhibition” value was -5.26% [at 25.9 µM] (inactive).
For `COc1ccc2c(=O)cc(-c3ccccc3)oc2c1O`, the molecule was called inactive.
For the molecule `Nc1nc2c(ncn2[C@@H]2O[C@H](COP(=O)(O)OP(=O)(O)OP(=O)(O)O)[C@@H](O)C2O)c(=O)[nH]1` (some centres undefined), the molecule was classed as inactive.
In the case of `CCOc1ccccc1/C=c1\sc2nc(-c3ccco3)nn2c1=O`, the “activity, negative = inhibition” value was -5.09% (inactive).
In the case of `O=C(NCc1ccccc1)C1=C[C@@H](C2CCCCC2)C[C@@H](OCc2ccc(CO)cc2)O1`, the Potency was 15.8 µM (active).
With `O=C1OCCN1C(=O)[C@H]1[C@H](c2ccccc2)C(c2ccc(F)cc2)=NN1c1ccccc1`, the “activity, negative = inhibition” value was -6.31% [at 81.1 µM] (inactive).
Consider `CC12CCC(C(=O)N(NC(=O)c3ccccc3O)C1=O)C2(C)C` (centres undefined), for which the Potency is 39.8 µM (active).
As to `O=C(COC(=O)C12CC3CC(CC(C3)C1)C2)NCc1ccco1`, the “activity, negative = inhibition” value was -0.842% (inactive).
As for `CC[C@H](C)[C@H](NC(=O)[C@@H](N)CCC(=O)O)C(=O)N[C@@H](CC(C)C)C(=O)N[C@@H](CC(=O)O)C(=O)N[C@H](C(=O)N1CCC[C@H]1C(=O)N[C@@H](CO)C(=O)N[C@H](C(=O)O)[C@@H](C)O)C(C)C`, the “activity, negative = inhibition” value is -7.19% (inactive).
Take `CCc1nnc(NC(=O)c2sc3nc(C)cc(COC)c3c2N)s1`: the “activity, negative = inhibition” value is -2.43% (inactive).
On to `Cc1noc(C)c1-c1ccc2ncnc(NCc3ccc4[nH]ccc4c3)c2c1`, for which the “activity, negative = inhibition” value is 17.6% (inactive).
Turning to `O=C1C(c2[nH]c3ccccc3c2O)=Nc2ccccc21`, the Potency result is “inactive and 35.5 µM (active)”.
For `O=C(CCC(=O)c1cccs1)NCc1ccccc1`, the “activity, negative = inhibition” value is -7.98% (inactive).
Regarding `CC(=O)c1ccc(S(=O)(=O)N2CCN(C(=O)/C=C/c3ccc4ccccc4n3)CC2)cc1`, the Potency is 25.1 µM (active).
For `Cc1ccc(Nc2c3c(nc4ccccc24)CCC3)cc1`, the “activity, negative = inhibition” value is -5.59% (inactive).
On the same count and under the same terms, the figure for `CCCn1c(C(O)c2ccc(OCC)cc2)nc2ccccc21` (centres undefined) is -5.82% (inactive); for `C[C@@H]1O[C@@H](OC[C@H]2O[C@@H](Oc3cc(O)c4c(c3)O[C@H](c3ccc(O)c(O)c3)CC4=O)[C@H](O)[C@@H](O)[C@@H]2O)[C@H](O)[C@H](O)[C@H]1O` it is -12.6% (inactive).
Consider `Cc1cc(=O)[nH]c(=S)[nH]1`, for which the result was inactive.
On to `CC1=C(/C=C/C(C)=C/C=C/C(C)=C/C=C/C=C(C)/C=C/C=C(C)/C=C/C(=O)[C@]2(C)C[C@@H](O)CC2(C)C)C(C)(C)C[C@H](O)C1`, for which the molecule was called inactive.
On the same count and under the same terms, the entry for `CNc1nnc(-c2ccco2)s1` is “inactive”.
For `COc1ccc(CNC(=O)C(Cc2ccccc2)n2cccc2)cc1` (centres undefined), the “activity, negative = inhibition” value is -2.84% (inactive).
Still for that read-out and setting: the figure for `O=c1cc(-c2ccc(O)cc2)oc2c([C@@H]3O[C@H](CO)[C@@H](O)[C@H](O)[C@H]3O)c(O)cc(O)c12` is -22.9% (inactive); for `CC(C)C(NS(=O)(=O)c1ccc(-c2ccc(Br)cc2)cc1)C(=O)O` (centres undefined) it is 10.7% (inactive).
Take `Cc1cc(=O)[nH]c(S)c1C#N`: the Potency was 22.4 µM (active).
Regarding `COc1ccc(CCNC(=O)CSc2nnc(CNC(=O)c3cccs3)o2)cc1OC`, the molecule was called inactive.
With `O=C(O)c1cccc(N2C(=O)Nc3ccccc3N2O)c1`, the “activity, negative = inhibition” value is -9.45% (inactive).
`Cc1ccc(C)c(CSc2nc(-c3ccco3)nc3c2c(=O)n(C)c(=O)n3C)c1`: the “activity, negative = inhibition” value was -6.89% (inactive).
As for `COc1ccc(OC)c(C(=O)c2ccc(C(=O)N3CCN(Cc4csc(C)n4)CC3)cc2)c1`, the molecule was called inactive.
As for `CC(=O)OCC1OC(C#Cc2ccccc2Cl)C=CC1OC(C)=O` (centres undefined), the outcome is “inactive [at 11.5 µM]”.
Consider `CC(C)=CCN1CCC2(CCc3ccccc32)CC1`, for which the “activity, negative = inhibition” value was -1.26% (inactive).
In the case of `Cc1ccc(C)n1C(Cc1ccccc1)C(=O)O` (centres undefined), the Potency was 12.6 µM (active).
As for `C=C1CCN(C(CC(C)C)C(=O)N2CCOCC2)S(=O)(=O)c2ccccc21` (centres undefined), the Potency entry is “inactive”.
Turning to `CCOC(=O)C(CC)/C(C)=N\NC(=O)c1cccc(C)c1` (centres undefined), the “activity, negative = inhibition” value was 3.83% (inactive).
Take `O=C(NCC1CC1)C1(C(F)(F)F)C/C(=C\CCO)CCCO1` (centres undefined): the “activity, negative = inhibition” value is -0.775% (inactive).
On to `COc1cc(C(=O)NCc2nnc(SCC(=O)Nc3nc4ccc(C)cc4s3)o2)cc(OC)c1OC`, for which the Potency is 39.8 µM (active).
On to `O=c1cc(CCl)nc2scc(-c3ccccc3)n12`, for which the “activity, negative = inhibition” value was -7.89% (inactive).
Consider `COC(=O)c1ccc(S(=O)(=O)N2CCC(c3nc4ccccc4o3)CC2)cc1`, for which the “activity, negative = inhibition” value was -1.82% (inactive).
As to `CC[C@H](C)[C@H](NC(=O)[C@H](CCCNC(=N)N)NC(=O)[C@H](CCCNC(=N)N)NC(=O)[C@H](CC(C)C)NC(=O)[C@H](Cc1ccccc1)NC(=O)CNC(=O)CNC(=O)[C@@H](N)Cc1ccc(O)cc1)C(=O)N[C@@H](CCCNC(=N)N)C(=O)N1CCC[C@H]1C(=O)N[C@@H](CCCCN)C(=O)N[C@@H](CC(C)C)C(=O)N[C@@H](CCCCN)C(=O)N[C@@H](Cc1c[nH]c2ccccc12)C(=O)N[C@@H](CC(=O)O)C(=O)N[C@@H](CC(N)=O)C(=O)N[C@@H](CCC(N)=O)C(=O)O`, the “activity, negative = inhibition” value is -6.92% (inactive).
Take `CC(C)C(=O)N1CCC2(CC1)Oc1ccc(F)cc1C(=O)C21CC(c2ccccc2)=NO1` (centres undefined): the call was inactive.
For the molecule `O=C(NCc1ccccn1)c1ccc2nc(-c3ccco3)c(-c3ccco3)nc2c1`, the Potency was 15.8 µM (active).
Turning to `Cn1cccc1/C=C1\SC(=O)N(CC(=O)Nc2ccc(F)cc2)C1=O`, the “activity, negative = inhibition” value is -20.3% (inactive).
On the same count and under the same terms, the same measure for `CCCOc1ccc(NC(=O)CC2C(=O)N(C)C(=S)N2Cc2ccc3c(c2)OCO3)cc1` (centres undefined): -17.1% (inactive); for `CCOC(=O)Cn1c(=O)sc2cccc(Cl)c21`: 5.27% (inactive); for `NS(=O)(=O)c1ccc(NC(=O)COC(=O)CCc2c[nH]c3ccccc23)cc1`: -1.44% (inactive).
Take `CCS(=O)(=O)C1=NSC2=NC(=O)/C(=C\c3cc(C)n(-c4cccc(OC)c4)c3C)C(=N)N21`: the “activity, negative = inhibition” value was 3.29% (inactive).
